Compounds with a hit are over-represented: about 28% of the library has one in this group of screens.
Pyk2 oligo antag: antagonists of Pyk2 self-association, primary screen, Q293 cells, FERM NanoBiT luminescence, HTS | Protein-tyrosine kinase 2-beta (Homo sapiens), Q14289 | z-score (the deposit names both 25 µM and 10 µM) | hits give low values | 0.83% of 99,000 active;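 active = Z-score of -3 or lower, scaled per plate to the spread of control and sample wells; inactive = z-score above -3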;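 also: negative z-score means lost luminescence so less FERM oligomerization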
CYP2C9 inh: blockers of cytochrome P450 2C9 activity – biochemical, luminescence, ADME assay, primary screen; CYP2C9 Supersomes, luciferin-H conversion; inhibition, % at 5 µM; 20% of 96,000 active;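 active = blocking of liver enzyme CYP2C9 beyond about 50% at 5 µM, limit read from the data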
CYP2C19 inh: blockers of cytochrome P450 2C19 activity – biochemical, luminescence, ADME assay, primary screen | P33261 | 21% of 96,000 active | CYP2C19 Supersomes, luciferin-H EGE luminescence, 30 min | inhibition, % at 5 µM;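 active = CYP2C19 inhibition above a set limit at 5 µM in the primary screen, cut at about 50% in these data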;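 also: plate controls were negative control wells for no effect and 2.5 mM tranylcypromine positive control for full effect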
Target sequence (P33261 whole entry, looked up): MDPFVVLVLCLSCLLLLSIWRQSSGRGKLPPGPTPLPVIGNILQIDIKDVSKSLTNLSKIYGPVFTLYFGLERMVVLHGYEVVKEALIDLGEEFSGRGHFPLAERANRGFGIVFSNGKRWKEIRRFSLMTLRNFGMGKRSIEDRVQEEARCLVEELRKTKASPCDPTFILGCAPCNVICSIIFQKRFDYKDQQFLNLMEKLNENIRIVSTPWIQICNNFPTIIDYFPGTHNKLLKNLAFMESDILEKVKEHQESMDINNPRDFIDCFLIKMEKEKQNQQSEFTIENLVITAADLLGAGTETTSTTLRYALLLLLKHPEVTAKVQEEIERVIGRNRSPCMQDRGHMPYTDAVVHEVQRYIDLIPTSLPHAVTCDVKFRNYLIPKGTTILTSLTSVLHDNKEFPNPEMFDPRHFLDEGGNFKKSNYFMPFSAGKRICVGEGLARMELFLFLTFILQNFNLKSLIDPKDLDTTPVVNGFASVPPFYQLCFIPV
CYP2C19 act: human CYP2C19 activators, primary screen, biochemical, luminescence; activation factor at 5 µM; recombinant CYP2C19, luciferin-H EGE luminescence; hits give high values; 0 = fully inhibited enzyme, 1 = untreated enzyme; Cytochrome P450 2C19 (Homo sapiens), P33261; 96,000 tested, under 10 active;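 active = activation factor of at least 2 at 5 µM in the primary screen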;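 also: 0 = wells with 2.5 mM tranylcypromine and 1 = vehicle-only wells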
CYP2C9 act: human CYP2C9 activators, primary screen, biochemical, luminescence. activation factor at 5 µM. recombinant CYP2C9, luciferin-H conversion; hits give high values; factor 1 = untreated enzyme, 0 = blocked. 1.4% of 96,000 active. Cytochrome P450 2C9 (Homo sapiens), P11712;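 active = activation factor of 2 or more for CYP2C9 at a 5 µM dose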;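 also: 0 = sulfaphenazole-blocked wells and 1 = vehicle-only wells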
Active calls of the source: *; . = no result shown.

SMILES | Pyk2 oligo antag | CYP2C9 inh | CYP2C19 inh | CYP2C19 act | CYP2C9 act
Cc1nn(-c2ccccc2)c(C)c1C(=O)Nc1nnc(-c2ccco2)o1 | 0.68 | -23 | -2 | 1 | 1.2
CC(C)C1=NN(C(=O)c2cccnc2)C(O)(C(F)(F)F)C1 (stereo not drawn) | 0.03 | 20 | 41 | 0.6 | 0.8
O=C(Cn1c(-c2ccccc2)noc1=O)NCc1ccccc1 | -0.11 | -98 | 41 | 0.6 | 2*
NC(=O)C1C(c2ccccc2)=C1c1ccccc1 | 0.99 | -5 | 7 | 0.9 | 1.1
O=C1c2cccc3cccc(c23)C(=O)N1c1nccs1 | -0.07 | -25 | -4 | 1 | 1.3
CN(C)c1ccc(C(=O)OCC(=O)NCC2CCCO2)cc1 (stereo not drawn) | 0.53 | -48 | 83* | 0.2 | 1.5
CCCC1(CCC)NC(=O)N(CC(=O)c2cc(C)n(-c3ccc4c(c3)OCO4)c2C)C1=O | -1.2 | . | . | . | .
O=C(O)CCC(=O)Nc1ccc2c(c1)oc1ccccc12 | 1.5 | -5 | -8 | 1.1 | 1
CC(=O)Nc1ccc(S(=O)(=O)n2cnc3ccccc32)cc1 | -0.24 | 13 | 31 | 0.7 | 0.9
COc1ccc(C)cc1S(=O)(=O)NC1CCCC1 | 0.71 | 26 | 83* | 0.2 | 0.7
CC1(C)Cc2c(C#N)c(SCCC#N)nc(N3CCOCC3)c2CS1 | -0.76 | 92* | 51* | 0.5 | 0.1
CCn1c(COc2ccc3c(c2)OCO3)nnc1SCC(=O)c1ccc(Cl)cc1 | 0.8 | 51* | -10 | 1.1 | 0.5
CCN1CCc2c(C#N)c(N3CCOCC3)nc(NCCO)c2C1 | -0.32 | 2 | -3 | 1 | 1
O=C(CCCCCN1C(=O)c2ccccc2C1=O)NCCc1nc2ccccc2[nH]1 | -0.87 | 91* | 95* | 0.1 | 0.1
CCOC(=O)C1CCN(c2c(NC3CCCCCCC3)c(=O)c2=O)CC1 | . | 13 | 8 | 0.9 | 0.9
O=C1CC(N2CCN(c3ccc(F)cc3)CC2)C(=O)N1Cc1ccc(N2CCCC2=O)cc1 (stereo not drawn) | 1.6 | 20 | 22 | 0.8 | 0.8
Cc1cc(C(=O)NCc2cccnc2)cs1 | -0.1 | 6 | 20 | 0.8 | 0.9
COC(=O)C1(c2ccccc2)NC(c2cccs2)C2C(=O)N(c3ccccc3)C(=O)C21 (stereo not drawn) | -0.12 | . | . | . | .
CCN1CCCc2cc(CN(CCN3CCOCC3)C(=O)Nc3ccc(C)c(C)c3)ccc21 | 0.84 | 48 | 57* | 0.4 | 0.5
Cc1cc2c(C)nc(Cc3ccccc3)nc2o1 | -0.14 | 9 | 74* | 0.3 | 0.9
O=C(O)CNCC1COc2ccccc2O1 (stereo not drawn) | 1.5 | 8 | 1 | 1 | 0.9
CCn1c2ccccc2c2cc(NC(=O)c3ccc(Br)o3)ccc21 | -0.57 | 1 | 77* | 0.2 | 1
Cn1c(=O)n(CCc2ccccc2)c(=O)c2c1nc1n2CCCN1Cc1ccccc1 | -2.4 | 15 | 11 | 0.9 | 0.8
CCOC(=O)c1nn(-c2sc(C(=O)OC)c(C)c2C(=O)OC)cc1O | 0.56 | 61* | 100* | 0 | 0.4
O=C(NCCO)c1cccc(S(=O)(=O)N2CCCCC2)c1 | 0.06 | -14 | -3 | 1 | 1.1
SMILES | Pyk2 oligo antag | CYP2C9 inh | CYP2C19 inh | CYP2C19 act | CYP2C9 act
N#Cc1cnn2c1nc(N1CCOCC1)c1ccccc12 | -0.32 | 20 | 7 | 0.9 | 0.8
CC(C)CSc1ncnc2c1oc1nc3c(cc12)COC(C)(C)C3 | 0.23 | 72* | 21 | 0.8 | 0.3
CCCC(=O)N1c2ccccc2C(=C2SC(C(=O)OC)=C(C(=O)OC)S2)C(=S)C1(C)C | -2.2 | . | . | . | .
COc1ccc(C(=O)CSc2ncn[nH]2)cc1OC | 0.15 | -15 | 29 | 0.7 | 1.1
COc1ccccc1NC(=O)Cn1c(=O)n2nc(C)nc2c2ccccc21 | . | 20 | 24 | 0.8 | 0.8
c1ccc2c(c1)ncn2-c1ccc(-c2ccnc(-c3ccncc3)n2)cc1 | 0.23 | 87* | 86* | 0.1 | 0.1
CC(NC(=O)Nc1ccccc1C(F)(F)F)C1CCCO1 (stereo not drawn) | 0.26 | 4 | -3 | 1 | 1

Screening results as filed in PubChem.
